Bioassay records as filed in PubChem BioAssay.
Shown are actives, neighbours in structure and some others; about 3.7% of the full set was active somewhere.
GLP-1R agonist: GLP-1 receptor (human) agonism; Potency, µM (highest dose often 45.6 µM), most hits filed as activators; 0.007% of 380,000 active; HEK293 GLP-1R CRE-luciferase, luminescence, 4-6 h; cells express a hypersensitive GLP-1R form; P43220
Target sequence (P43220 whole entry, looked up): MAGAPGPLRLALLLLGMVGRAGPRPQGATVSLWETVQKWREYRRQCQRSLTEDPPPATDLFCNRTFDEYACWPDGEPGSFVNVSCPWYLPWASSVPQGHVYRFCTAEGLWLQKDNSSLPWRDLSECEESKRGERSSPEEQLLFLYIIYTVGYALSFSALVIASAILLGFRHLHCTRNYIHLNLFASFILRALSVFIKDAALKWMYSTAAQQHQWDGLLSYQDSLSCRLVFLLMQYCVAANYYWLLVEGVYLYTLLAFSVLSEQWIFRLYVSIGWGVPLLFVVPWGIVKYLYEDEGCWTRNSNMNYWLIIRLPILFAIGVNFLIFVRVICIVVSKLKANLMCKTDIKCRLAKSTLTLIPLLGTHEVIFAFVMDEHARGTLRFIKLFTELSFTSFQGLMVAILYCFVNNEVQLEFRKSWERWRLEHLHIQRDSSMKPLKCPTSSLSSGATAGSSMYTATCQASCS
ATXN2 expr inh: inhibitors of ATXN2 expression | AID 1745845 | 0.72% of 360,000 active | HEK-293 ATXN2-luciferase reporter, luminescence, 24 h | Potency, µM (highest dose often 57 µM), actives largely listed as inhibitors; note: nearly all actives have a fitted effect of over 55% in size
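qHTS (up to 57 uM final) was run with 24 h compound exposure of reporter cells at 37 °C. Each well was multiplexed: SteadyGlo luminescence measured ATXN2-luciferase expression after a fluorogenic Gly-Phe-AFC viability readout (25 uM final).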
GLP-1R inv ag: inverse agonists of human GLP-1 receptor. AID 624417. P43220. Potency, µM (highest dose often 38.3 µM), hits mostly inhibitors. HEK293 GLP-1R CRE-luciferase, luminescence, 24 h; GLP-1R form is constitutively active. 1.6% of 410,000 active; note: nearly all actives have a fitted effect of over 55% in size
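Readout was luciferase luminescence, measured 12 min after detection reagent at room temperature. Beforehand, GLP-1R reporter HEK293 cells had sat 12 h, then received compounds for 24 hr at 37 deg C.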
HepG2 viability: counter-screen for TGF-b inhibitors: cytotoxicity in HepG2 cells. 0.76% of 410,000 active. Potency, µM (top dose mostly 46.1 µM), hits mostly cytotoxic. HepG2 CAGA-GFP viability, ATP luminescence, 18 h
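HepG2 CAGA-GFP cells (1000/well, DMEM with 1% FBS) received compound, then TGF-beta at 500 pg/mL final, and were incubated 18 hours at 37 degrees C. Viability was read by CellTiter-Glo luminescence. Media-only wells were set as complete cell-killing and DMSO as no toxicity.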
S2 tox: cell viability loss in ATXN counter-screen; S2 cells (HEK-293 line with an ATXN2-luciferase reporter) viability, CellTiter-Fluor protease fluorescence, 24 h; Potency, µM (top dose mostly 56.7 µM), usual class: cytotoxic; 0.49% of 400,000 active; note: nearly all actives have a fitted effect of over 40% in size
TGFb SMAD3 inh: TGF-b pathway inhibition. Potency, µM (top dose mostly 46.1 µM), actives largely listed as inhibitors. 1.2% of 410,000 active. HepG2 CAGA-GFP TGF-b/SMAD3 reporter, GFP fluorescence, 18 h; TGF-beta stimulated, 500 pg/mL final; note: nearly all actives have a fitted effect of over 65% in size
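HEPG2 CAGA-GFP reporter cells (1000/well, DMEM with 1% FBS) received compounds, then recombinant TGF-beta at 500 pg/mL final for 18 hours at 37 degrees C. Per-cell GFP summed per well was normalised to unstimulated and stimulated DMSO controls before curve fitting.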
Large screens that a line does not name were inactive. Calls come from the whole dose curve; as a rule, active = well fitted curve in the direction sought with a large enough effect; inconclusive = small, poorly fitted or top-dose-only effect, or another doubt; inactive = no such curve, though single readings can be large; an effect the other way counts as inactive or inconclusive.

COc1ccc(/C=C(/C(=O)NCc2ccccc2)c2ccccc2)cc1	GLP-1R inv ag 25µM, TGFb SMAD3 inh inconclusive (no result: ATXN2 expr inh)
CCc1ccccc1Nc1ncnc2c1cnn2-c1ccc(C)cc1C	GLP-1R inv ag 13µM, TGFb SMAD3 inh inconclusive (no result: GLP-1R agonist)
CCc1ccc(NC(=O)CSc2nccn2-c2ccc(OC)cc2)cc1	GLP-1R inv ag 10µM (no result: GLP-1R agonist, ATXN2 expr inh, S2 tox)
CCOc1c(OC(C)=O)ccc(/C=C/c2ccc3cccc(OC(C)=O)c3n2)c1[N+](=O)[O-]	S2 tox inconclusive, TGFb SMAD3 inh 12.6µM
CCN(CCNC(=O)C1CCN(Cc2nc(-c3ccc(Cl)cc3)oc2C)CC1)c1ccccc1	ATXN2 expr inh inconclusive, GLP-1R inv ag 2.51µM, S2 tox inconclusive, TGFb SMAD3 inh inconclusive
COc1ccc(CCC(=O)N2c3ccccc3N=C(c3ccc(C(F)(F)F)cc3)C2C(=O)NC(C)C)cc1 (stereo not drawn)	none (no result: GLP-1R agonist, ATXN2 expr inh, HepG2 viability, S2 tox, TGFb SMAD3 inh)
CCCC1=Nc2cc(C(=O)NCc3ccc(OC)cc3)ccc2Sc2ccc(C)cc21	GLP-1R inv ag 4.5µM
CN(C)CCOc1ccc(-c2c(-c3ccccc3)sc3ccccc23)cc1	ATXN2 expr inh 20µM, GLP-1R inv ag inconclusive, S2 tox inconclusive, TGFb SMAD3 inh inconclusive
COc1ccc(CNC(=O)c2cc3c(=O)n(C)c4ccccc4c3n2C)c(OC)c1	none
COc1ccc2nc(NC(=O)CN3C(=O)NC4(CCCCC4)C3=O)sc2c1	GLP-1R inv ag inconclusive, HepG2 viability 4.47µM, S2 tox inconclusive
O=S(=O)(N1CCN(c2nc(-c3cccs3)nc3ccccc23)CC1)C(F)(F)F	none (no result: GLP-1R agonist, ATXN2 expr inh, GLP-1R inv ag, S2 tox)
CCOC(=O)N1CCN(c2ncnc3scc(-c4ccc(Cl)cc4)c23)CC1	TGFb SMAD3 inh 16µM (no result: ATXN2 expr inh)
NS(=O)(=O)c1ccc(N2CCCCS2(=O)=O)cc1	none (no result: GLP-1R agonist, GLP-1R inv ag, HepG2 viability, TGFb SMAD3 inh)
Cc1ccc(N2CCN(C(=O)c3cnc(N4CCCCC4)c4ccccc34)CC2)c(C)c1	GLP-1R inv ag inconclusive, TGFb SMAD3 inh inconclusive (no result: GLP-1R agonist, ATXN2 expr inh, S2 tox)
Cc1ccc(Cl)cc1-n1ncc2c(NC3CCCCCC3)ncnc21	ATXN2 expr inh inconclusive, GLP-1R inv ag 4.5µM, S2 tox inconclusive, TGFb SMAD3 inh 11µM (no result: GLP-1R agonist)
C=C(C)C1CCC(C)=C1COC(=O)Nc1ccccc1 (stereo not drawn)	GLP-1R inv ag 8.9µM, S2 tox inconclusive, TGFb SMAD3 inh inconclusive
CCc1nnc(NC(=O)c2nc(S(=O)(=O)Cc3cccc(C)c3)ncc2Cl)s1	ATXN2 expr inh inconclusive, GLP-1R inv ag inconclusive, HepG2 viability 22.4µM, S2 tox inconclusive, TGFb SMAD3 inh 11.2µM
Cc1cc(C)n(Cc2cccc(C(=O)NCC3Cc4cccc(-c5ncccn5)c4O3)c2)n1 (stereo not drawn)	none (no result: GLP-1R agonist, ATXN2 expr inh, GLP-1R inv ag, HepG2 viability, TGFb SMAD3 inh)
O=C(CN1C(=O)COc2ccc(S(=O)(=O)N3CCCCC3)cc21)NCc1ccc(Cl)cc1	GLP-1R inv ag 10µM, TGFb SMAD3 inh inconclusive
COc1cc2c(cc1OC)C(C)N(C(=O)c1cc3c(s1)-c1c(C)cccc1OC3)CC2 (stereo not drawn)	ATXN2 expr inh inconclusive, GLP-1R inv ag inconclusive, S2 tox inconclusive, TGFb SMAD3 inh inconclusive
Cc1c(C(=O)Nc2ccc3c(c2)OCCO3)sc2nc(-c3ccccc3)cn12	ATXN2 expr inh 32µM, GLP-1R inv ag inconclusive (no result: S2 tox)
CCOC(=O)c1c(C)[nH]c(CCC(=O)NCc2cc(Br)ccc2OC)c1C	none (no result: GLP-1R agonist, ATXN2 expr inh, S2 tox)
N#Cc1cc(O)c(-n2nnc3ccccc32)cc1C#N	none
COc1cccc(C2(CC(=O)N3CCCCC3CO)CC(=O)N(C)C2=O)c1 (stereo not drawn)	none (no result: GLP-1R agonist, ATXN2 expr inh, GLP-1R inv ag, HepG2 viability, TGFb SMAD3 inh)
CCOC(=O)c1ccc(/C=C2/C=C(c3ccccc3)N(c3ccc(Cl)c(C(=O)O)c3)C2=O)cc1	ATXN2 expr inh 10.6µM, GLP-1R inv ag 10µM, S2 tox inconclusive
C1CCN(c2nc3nonc3nc2N2CCCCC2)CC1	none
O=C(COc1ccccc1F)Nc1ccc2oc(-c3cccc(Cl)c3)nc2c1	none (no result: GLP-1R agonist)
COc1cc(CNC(=O)Nc2nc(C(N)CCc3ccccc3)cs2)cc(OC)c1OC (stereo not drawn)	ATXN2 expr inh inconclusive, GLP-1R inv ag inconclusive, S2 tox inconclusive, TGFb SMAD3 inh inconclusive
CN(C)c1ccc(/C=C/c2ccnc3ccc([N+](=O)[O-])cc23)cc1	none (no result: GLP-1R agonist, ATXN2 expr inh, GLP-1R inv ag, S2 tox)
Cc1ccc2nc(/C(C#N)=C\c3ccc(N4CCOCC4)o3)[nH]c2c1	none
